The text below walks through data of PubChem BioAssay (NCATS).

Results filed as inconclusive are left out. Calls of active or inactive are those of the source. Calls follow the shape of the dose curve; as a rule, active = well fitted cell-killing curve with a large enough effect; inconclusive = small, poorly fitted or top-dose-only effect; inactive = no such curve, though single readings can be large or run the other way.
Potency is read from the fitted curve at half-maximal effect.

This test is described as follows: qHTS of pediatric cancer cell lines to identify multiple opportunities for drug repurposing: Primary screen for MG 63 (6-TG R) cells (AID 1347105). Also: nearly all actives have a fitted effect of over 50% in size. The conditions noted are these: MG 63 (6-TG R) viability, CellTiter-Glo, 48 h; series mostly up to 46 µM. An excerpt:
Drug repurposing or repositioning has been offered as a strategy for drug development in oncology programs. This approach has special potential for childhood cancers and other rare or orphan diseases, where the expected return on new drug development has been a disincentive to pharmaceuticals. […] In this project we exploit the poly-pharmacology of drugs to discover new indications via phenotypic screening of a panel of 19 well-characterized cell lines derived from solid tumors seen in children and adolescents. The goal is to identify approved drugs with previously unrecognized anticancer properties that has the potential to reveal new mechanisms and biological processes involved in carcinogenesis or drug resistance. We employed a titration-based paradigm (quantitative high-throughput screening or qHTS), where all compounds were tested at multiple concentrations for their effect on cell viability. Concentration-response curves (CRCs) were derived directly from the primary screen, and both potency and efficacy values were used to identify compounds with robust bioactivity profiles. We screened the NIH Chemical Genomics Center (NCGC) Pharmaceutical Collection (NPC) and Mechanism Interrogation Plate (MIPE) small molecule collections of approved and investigational compounds against these cell lines; and measured metabolically active cells after 48 hours of compound treatment as a proxy for cell viability. […] Assay Submitter: Nathalia J. Martinez, National Center for Advancing Translational Sciences, National Institutes of Health, Rockville, MD, USA; email: natalia.martinez@nih.gov Shen, M et al. Quantitative high-throughput phenotypic screening of pediatric cancer cell lines identifies multiple opportunities for drug repurposing. Oncotarget 2017 Dec 19;9(4):4758-4772. PMID 29435139.
The cells were obtained from University of North Carolina (UNC), Pediatric Preclinical Testing Program (PPT), and Coriell Institute (CI). qHTS cell viability assay: Cells were assayed in growth media at a density of 500-1,000 cells/well. Five microliters of cells were dispensed into 1,536-well, white, solid-bottom, TC-treated plates (Greiner Bio One) using a multidrop dispenser and incubated at 37 degrees C, 5% CO2, under a humidified atmosphere for 5 hours. Twenty-three nanoliters of compounds and controls (neutral control DMSO or positive control bortezomib at final concentration of 2.3 µM) were subsequently transferred by Kalypsys pintool. For primary screens, the MIPE collection was tested at 11-point dilutions (final concentrations range from 0.78 nM to 46 µM) and the NPC collection at 8-point dilutions (final concentrations range from 0.59 nM to 46 µM). Compounds tested in follow-up screens were assayed at 11-point dilutions. Cells were incubated for 48 hours, followed by addition of 3 µL of CellTiter-Glo (Promega). After a 15 min incubation at room temperature, samples were analyzed for luminescence intensity using a ViewLux High-throughput CCD imager equipped with clear filters.
A general note: Quantitative high-throughput screening tests each substance at several concentrations.
With `O=C(CCCCCCNC(=O)c1cnc(N(c2ccccc2)c2ccccc2)nc1)NO`, the Potency was 14.8 µM (active).

As to `Cc1nc(Nc2n[nH]c3c2CN(C(=O)N[C@H](CN(C)C)c2ccccc2)C3(C)C)c2sccc2n1`, the Potency was 9.35 µM (active).

Consider `COc1cc(OC2CCN(C)CC2)ccc1Nc1ncc2c(n1)n(C1CCCC1)c(=O)n2C`, for which the Potency is 23.5 µM (active).

As to `O=C(c1cncc(Br)c1)N1CCC(N2CCCC2)CC1`, the Potency entry is “inactive”.

In the case of `Cc1ccc(-c2ncn(-c3ccc(Nc4nccc(-c5cccc(N6CCOCC6)c5)n4)cc3)n2)cn1`, the Potency was 0.0935 µM (active).

Take `C#Cc1cccc(Nc2ncnc3cc(OC)c(OCCCCCCC(=O)NO)cc23)c1`: the Potency was 0.118 µM (active).

As to `Cn1c(CNc2ccc(C(=N)N)cc2)nc2cc(C(=O)N(CCC(=O)O)c3ccccn3)ccc21`, the Potency result is “inactive”.

`COc1cc2c(Oc3ccc(-c4cnc(Nc5ccc(F)cc5)n(C)c4=O)cc3F)ccnc2cc1OCCCN1CCOCC1`: the Potency is 3.72 µM (active).

Turning to `CN(C)CC(C)(C)CNc1nn2c(-c3ccccc3)nnc2cc1C1CCC1`, the Potency is 2.96 µM (active).

Consider `Cc1nc2cnc3ccc(C#Cc4cccnc4)cc3c2n1-c1ccc(C(C)(C)C#N)cc1`, for which the Potency is 0.0743 µM (active).

In the case of `CCOc1ccccc1OCCNC(C)Cc1ccc(OC)c(S(N)(=O)=O)c1` (stereo not given), the Potency entry was “inactive”.

`C[C@@H](Oc1cc(-n2cnc3ccc(CN4CCN(C)CC4)cc32)sc1C(N)=O)c1ccccc1C(F)(F)F`: the Potency result was “inactive”.

As to `CCn1nnc2c(N3CCOCC3)nc(-c3ccc(NC(=O)Nc4ccc(C(=O)N5CCN(C)CC5)cc4)cc3)nc21`, the Potency was 0.0469 µM (active).

For `O=C(O)CCCc1c[nH]c2ccccc12`, the Potency entry is “inactive”.

Take `COc1ccc(C(=O)CC2(O)C(=O)Nc3c(Cl)ccc(Cl)c32)cc1` (stereo not given): the Potency was 3.72 µM (active).

On to `CS(=O)(=O)N1CCN(Cc2cc3nc(-c4cccc5[nH]ncc45)nc(N4CCOCC4)c3s2)CC1`, for which the Potency was 0.0935 µM (active).

Turning to `COc1cc(C(=O)N2CCC(N3CCN(C)CC3)CC2)ccc1Nc1ncc2c(n1)N(C)c1ccccc1C(=O)N2C`, the Potency was 9.35 µM (active).

In the case of `C[C@@]12O[C@@H](C[C@]1(O)CO)n1c3ccccc3c3c4c(c5c6ccccc6n2c5c31)CNC4=O`, the Potency was 4.69 µM (active).

With `CC(C)Nc1cc(C(F)(F)F)cc2nc(NC(=O)c3cccnc3)nn12`, the Potency entry is “inactive”.

On to `Cn1cncc1[C@@](N)(c1ccc(Cl)cc1)c1ccc2c(c1)c(-c1cccc(Cl)c1)cc(=O)n2C`, for which the Potency was 23.5 µM (active).

With `CC(C)[C@H](C(=O)Nc1ccc(C(=O)NO)cc1)c1ccccc1`, the Potency was 2.96 µM (active).

As for `CC(=O)Nc1sc2c(c1-c1nc3ccccc3s1)CNC2`, the Potency entry was “inactive”.

On to `CCC(=C(c1ccccc1)c1ccc(OCCN(C)C)cc1)c1ccccc1`, for which the Potency entry is “inactive”.

As for `C=CC(=O)Nc1cc2c(Nc3ccc(F)c(Cl)c3)ncnc2cc1OCCCN1CCOCC1`, the Potency was 23.5 µM (active).

With `COc1cc(C(=O)NS(=O)(=O)c2ccccc2C)ccc1Cc1cn(C)c2ccc(NC(=O)OC3CCCC3)cc12`, the Potency is 29.6 µM (active).

For `CCN(CC)CCCCNc1ncc2cc(-c3cc(OC)cc(OC)c3)c(NC(=O)NC(C)(C)C)nc2n1`, the Potency entry is “inactive”.

Turning to `O=c1[nH]nc(Sc2ncc([N+](=O)[O-])s2)n1-c1ccc2c(c1)OCCO2`, the Potency was 5.9 µM (active).

With `Nc1ncnc2c1c(-c1cnc3[nH]ccc3c1)nn2C1CCCC1`, the Potency is 0.118 µM (active).

`CCCCCCCCCC(=O)N[C@@H](Cc1c[nH]c2ccccc12)C(=O)N[C@H](CC(N)=O)C(=O)N[C@@H](CC(=O)O)C(=O)N[C@@H]1C(=O)NCC(=O)N[C@@H](CCCN)C(=O)N[C@@H](CC(=O)O)C(=O)N[C@H](C)C(=O)N[C@@H](CC(=O)O)C(=O)NCC(=O)N[C@H](CO)C(=O)N[C@@H]([C@@H](C)CC(=O)O)C(=O)N[C@@H](CC(=O)c2ccccc2N)C(=O)O[C@@H]1C`: the Potency result is “inactive”.

As to `C[C@H]1C[C@@H]2[C@@H]([C@@H](O)C[C@@]3(C)[C@H]2CC[C@]3(O)C(=O)CO)[C@@]2(C)C=CC(=O)C=C12`, the Potency entry was “inactive”.

`CC(=O)OCCN1C(=O)c2c(C)nc3ccc(S(=O)(=O)N4CCOCC4)cc3c2C1=O`: the Potency result is “inactive”.

As for `COCCOc1ccc2c(c1)ncn2-c1ccc2cccc(N3CCC(N)CC3)c2n1`, the Potency is 29.6 µM (active).

In the case of `C[C@]1(CO)CN(c2cc(C(=O)Nc3ccc4c(c3)-c3c(c(C(N)=O)nn3-c3ccc(F)cc3)CC4)c(Cl)cn2)C[C@@]1(C)CO`, the Potency is 9.35 µM (active).

For `C[C@@H](Oc1cc(-c2cnn(C3CCNCC3)c2)cnc1N)c1c(Cl)ccc(F)c1Cl`, the Potency was 18.7 µM (active).

In the case of `CNc1nccc(-c2cccnc2Oc2cc(C(=O)Nc3cccc(C(F)(F)F)c3)ccc2C)n1`, the Potency was 4.69 µM (active).

Regarding `CC(C)c1ccc(Cn2ccc3c4c(N)nc(NC5CC5)nc4ccc32)cc1`, the Potency is 14.8 µM (active).

Turning to `Cc1cnc(Nc2ccc(F)cc2Cl)nc1-c1c[nH]c(C(=O)N[C@H](CO)c2cccc(Cl)c2)c1`, the Potency is 29.6 µM (active).

With `COc1cc2c(Oc3ccc(NC(=O)C4(C(=O)Nc5ccc(F)cc5)CC4)cc3F)ccnc2cc1OCCCN1CCOCC1`, the Potency is 4.69 µM (active).

On to `Cc1cc(Nc2cc(N3CCN(C)CC3)nc(Sc3ccc(NC(=O)C4CC4)cc3)n2)n[nH]1`, for which the Potency is 18.7 µM (active).

For the compound `CN(C)CC=CC(=O)Nc1cc2c(Nc3ccc(F)c(Cl)c3)ncnc2cc1O[C@H]1CCOC1`, the Potency is 14.8 µM (active).
